Assay results taken from PubChem BioAssay (Tox21).
Inconclusive results are not listed. The source made the active and inactive calls. Unless noted, the call rests on the fitted dose curve; in most records, active means well fitted curve in the direction sought with a large enough effect in the repeat runs; inconclusive means weak or mixed curves; inactive means no such curve, though single readings can be large; an effect the other way counts as inactive or inconclusive.

Columns and labels:
[1] = qHTS assay to identify aromatase inhibitors - cell viability counter screen (AID 743084);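 further: cells stimulated with testosterone during compound exposure; nearly all actives have a fitted effect of over 55% in size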
[2] = biological target: Aryl hydrocarbon receptor (Homo sapiens) (UniProt P35869); assay: qHTS assay to identify small molecule that activate the aryl hydrocarbon receptor (AhR) signaling pathway (AID 743085); further: nearly all actives have a fitted effect of over 15% in size; further: potency means the concentration at half of the fitted maximal effect;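 on activation: HG2L7.5c1 human HepG2 liver cells with stably integrated DRE-driven firefly reporter; series mostly up to about 70 µM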
Sequence of Aryl hydrocarbon receptor (Homo sapiens) (P35869 whole entry, looked up): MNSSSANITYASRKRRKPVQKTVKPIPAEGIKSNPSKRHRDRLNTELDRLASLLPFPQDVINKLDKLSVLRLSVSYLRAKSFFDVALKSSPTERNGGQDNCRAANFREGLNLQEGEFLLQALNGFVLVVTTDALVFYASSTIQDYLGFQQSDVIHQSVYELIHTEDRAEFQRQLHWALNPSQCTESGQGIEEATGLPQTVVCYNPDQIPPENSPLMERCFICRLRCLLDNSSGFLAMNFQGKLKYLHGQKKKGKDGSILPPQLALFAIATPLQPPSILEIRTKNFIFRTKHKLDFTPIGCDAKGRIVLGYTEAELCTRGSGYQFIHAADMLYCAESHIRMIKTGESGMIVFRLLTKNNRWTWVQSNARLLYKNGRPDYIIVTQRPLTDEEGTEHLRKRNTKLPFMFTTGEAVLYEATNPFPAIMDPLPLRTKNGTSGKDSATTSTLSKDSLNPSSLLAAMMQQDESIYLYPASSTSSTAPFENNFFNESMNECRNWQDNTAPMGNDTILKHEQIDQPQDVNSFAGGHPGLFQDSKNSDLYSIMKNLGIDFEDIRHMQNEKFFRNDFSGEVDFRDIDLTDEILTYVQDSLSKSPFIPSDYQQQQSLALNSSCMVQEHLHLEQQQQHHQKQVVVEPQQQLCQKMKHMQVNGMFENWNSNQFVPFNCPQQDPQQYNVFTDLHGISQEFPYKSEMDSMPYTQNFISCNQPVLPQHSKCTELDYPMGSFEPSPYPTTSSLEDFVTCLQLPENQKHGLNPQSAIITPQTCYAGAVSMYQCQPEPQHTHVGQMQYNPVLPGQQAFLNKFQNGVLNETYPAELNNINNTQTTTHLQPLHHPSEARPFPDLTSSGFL
How it was run: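 HepG2 cells (HG2L7.5c1) stably carrying a firefly luciferase reporter driven by 20 dioxin responsive elements were exposed to compound for 24 h at 37C after a 5 h settling period; luminescence rise (ONE-Glo) indicated activation.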

[3] = qHTS assay to identify small molecule that activate the aryl hydrocarbon receptor (AhR) signaling pathway - cell viability counter screen (AID 743086);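 further: HepG2 liver cells carrying the AhR DRE luciferase reporter; series mostly up to about 70 µM; nearly all actives have a fitted effect of over 45% in size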
How it was run: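 HepG2-AhR-luc (HG2L7.5c1) cells, 4000/well, treated 24 h at 37 C with compound; viability measured as CellTiter-Fluor fluorescence after 30 min in the same wells as the luciferase read.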

[4] = biological target: Peroxisome proliferator-activated receptor gamma (Homo sapiens) (UniProt P37231); assay: qHTS assay to identify small molecule agonists of the peroxisome proliferator-activated receptor gamma (PPARg) signaling pathway (AID 743094; active means well fitted activation curve with a large enough effect in the signal ratio in the repeat runs, not every such curve was filed as active; the % refers to the signal ratio)
Sequence of Peroxisome proliferator-activated receptor gamma (Homo sapiens) (P37231 whole entry, looked up): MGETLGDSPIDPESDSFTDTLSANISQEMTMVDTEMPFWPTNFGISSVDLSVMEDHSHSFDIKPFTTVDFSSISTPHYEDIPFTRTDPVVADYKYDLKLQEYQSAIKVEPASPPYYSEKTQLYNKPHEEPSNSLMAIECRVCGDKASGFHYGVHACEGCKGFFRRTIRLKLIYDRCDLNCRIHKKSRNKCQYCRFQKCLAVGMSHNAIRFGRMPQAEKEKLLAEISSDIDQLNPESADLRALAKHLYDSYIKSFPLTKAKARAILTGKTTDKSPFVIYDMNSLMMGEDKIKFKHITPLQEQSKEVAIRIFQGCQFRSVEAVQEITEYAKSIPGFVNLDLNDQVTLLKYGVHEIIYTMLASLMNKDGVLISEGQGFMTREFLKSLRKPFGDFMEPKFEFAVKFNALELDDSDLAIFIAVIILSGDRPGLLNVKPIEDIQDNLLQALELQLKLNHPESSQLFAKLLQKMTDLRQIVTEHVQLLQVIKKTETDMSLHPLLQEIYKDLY
How it was run: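 HEK293H PPARg-bla cells, 5 h settle at 37C/5% CO2; compound (DMSO) 17 h, 37C; B/G FRET substrate 1 h RT; fluorescence intensity read-out. qHTS format.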

[5] = qHTS assay to identify small molecule antagonists of the peroxisome proliferator-activated receptor gamma (PPARg) signaling pathway - cell viability counter screen (AID 743194); further: nearly all actives have a fitted effect of over 55% in size
How it was run: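 Cytotoxicity counter screen in PPARg-bla HEK293H cells, same wells as reporter assay. Compounds plus 50 nM rosiglitazone (final) for 17 h at 37 C, then viability read by CellTiter-Glo luminescence.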

[6] = qHTS assay for small molecule agonists of the antioxidant response element (ARE) signaling pathway (AID 743202; active means well fitted activation curve with a large enough effect in the signal ratio in the repeat runs, not every such curve was filed as active; the % refers to the signal ratio)
How it was run: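 HepG2 ARE-bla reporter line, 2,000 cells/well; 5 h preincubation 37 C/5% CO2; compound (DMSO) 16 h 37 C; B/G FRET substrate 2 h RT; fluorescence intensity.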

[7] = qHTS assay for small molecule agonists of the antioxidant response element (ARE) signaling pathway - cell viability counter screen (AID 743203; calls by dose curve; further: nearly all actives have a fitted effect of over 55% in size)
How it was run: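 Luminescence read-out (CellTiter-Glo, 30 min at room temperature) measured cell viability in the same wells as the ARE beta-lactamase reporter. HepG2 ARE-bla cells were treated with compounds for 16 hrs at 37C/5% CO2.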

[8] = qHTS assay for small molecule activators of the heat shock response signaling pathway - cell viability counter screen (AID 743209); further: nearly all actives have a fitted effect of over 50% in size
How it was run: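 HSE-bla HeLa; 1500 cells/well; overnight 37 C, 5% CO2; compound 5 h 37 C; LiveBLAzer B/G substrate 2.5 h RT; CellTiter-Glo 30 min RT; luminescence.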

[9] = qHTS assay for small molecule activators of the heat shock response signaling pathway (AID 743210; active means well fitted activation curve with a large enough effect in the signal ratio in the repeat runs, with a control signal flat, not every such curve was filed as active; the % refers to the signal ratio;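 further: HeLa cells with beta-lactamase reporter driven by heat shock elements; series mostly up to about 63 µM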)
How it was run: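 Beta-lactamase reporter read-out: FRET substrate fluorescence after 2.5 h at RT, following 5 h compound treatment at 37 C of HeLa cells carrying HSE-driven bla reporter; quantitative HTS format.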

[10] = qHTS assay to identify small molecule agonists of the peroxisome proliferator-activated receptor delta (PPARd) signaling pathway - cell viability counter screen (AID 743211); further: nearly all actives have a fitted effect of over 55% in size
How it was run: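 PPARd-bla HEK293H cells (UAS-beta-lactamase reporter) were treated with compounds for 17 h at 37 C. Viability was then read in the same wells by CellTiter-Glo luminescence after 30 min at room temperature.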

[11] = biological target: Peroxisome proliferator-activated receptor delta (Homo sapiens) (UniProt Q03181); assay: qHTS assay to identify small molecule agonists of the peroxisome proliferator-activated receptor delta (PPARd) signaling pathway (AID 743212; calls by dose curve)
Sequence of Peroxisome proliferator-activated receptor delta (Homo sapiens) (Q03181 whole entry, looked up): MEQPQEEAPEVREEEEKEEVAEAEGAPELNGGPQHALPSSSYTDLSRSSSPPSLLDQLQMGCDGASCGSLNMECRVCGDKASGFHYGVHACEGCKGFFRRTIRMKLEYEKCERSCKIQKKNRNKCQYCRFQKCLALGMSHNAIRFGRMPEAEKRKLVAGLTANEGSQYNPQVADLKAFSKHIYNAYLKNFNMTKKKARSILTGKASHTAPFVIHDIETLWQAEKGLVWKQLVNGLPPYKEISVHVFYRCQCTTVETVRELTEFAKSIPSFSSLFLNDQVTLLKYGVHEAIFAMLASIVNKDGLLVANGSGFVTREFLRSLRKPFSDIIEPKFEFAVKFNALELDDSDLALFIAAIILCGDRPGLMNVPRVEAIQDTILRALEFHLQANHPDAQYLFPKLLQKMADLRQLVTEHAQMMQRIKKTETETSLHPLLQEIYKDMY
How it was run: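 Read-out: beta-lactamase FRET fluorescence after 2 h room-temperature incubation with LiveBLAzer B/G substrate. Cells were HEK293H carrying a UAS-bla reporter for PPARd, treated at 37 C with DMSO-dissolved compounds.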

[12] = qHTS assay to identify small molecule antagonists of the peroxisome proliferator-activated receptor delta (PPARd) signaling pathway - cell viability counter screen (AID 743213); further: nearly all actives have a fitted effect of over 50% in size
How it was run: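 Viability counter-screen, qHTS format: PPARd-bla HEK293H, L165041 300 nM final, 17 h compound exposure at 37 C, CellTiter-Glo luminescence after 30 min RT.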

[13] = qHTS assay to identify small molecule agonists of the farnesoid-X-receptor (FXR) signaling pathway - cell viability counter screen (AID 743218); further: nearly all actives have a fitted effect of over 45% in size
How it was run: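 Luminescence from CellTiter-Glo, read after 30 min at RT, reports viability of GeneBLAzer FXR-UAS-bla HEK 293T cells treated 16 h with compounds in the wells used for the beta-lactamase reporter.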

[14] = biological target: Vitamin D3 receptor (Homo sapiens) (UniProt P11473); assay: qHTS assay to identify small molecule agonists of the vitamin D receptor (VDR) signaling pathway (AID 743222; calls by dose curve)
Sequence of Vitamin D3 receptor (Homo sapiens) (P11473 whole entry, looked up): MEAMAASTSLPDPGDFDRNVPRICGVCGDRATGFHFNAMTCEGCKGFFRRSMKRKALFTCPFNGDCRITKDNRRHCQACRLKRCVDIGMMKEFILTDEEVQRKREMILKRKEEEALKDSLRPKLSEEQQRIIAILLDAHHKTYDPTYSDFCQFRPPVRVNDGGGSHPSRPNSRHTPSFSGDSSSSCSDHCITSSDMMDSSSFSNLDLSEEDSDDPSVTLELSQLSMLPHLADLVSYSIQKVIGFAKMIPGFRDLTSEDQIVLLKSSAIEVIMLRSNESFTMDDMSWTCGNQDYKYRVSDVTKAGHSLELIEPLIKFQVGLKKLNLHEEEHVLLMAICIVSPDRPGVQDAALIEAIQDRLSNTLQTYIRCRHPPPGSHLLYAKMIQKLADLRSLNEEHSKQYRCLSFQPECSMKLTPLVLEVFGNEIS
How it was run: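 Beta-lactamase reporter readout (LiveBLAzer B/G FRET, 2 h RT) in VDR-bla cells after 16 h compound treatment at 37C, 5% CO2; cells pre-incubated 4 h before pin transfer of DMSO solutions.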

[15] = biological target: Peroxisome proliferator-activated receptor delta (Homo sapiens) (UniProt Q03181); assay: qHTS assay to identify small molecule antagonists of the peroxisome proliferator-activated receptor delta (PPARd) signaling pathway (AID 743215; active means well fitted inhibition curve with a large enough effect in the signal ratio in the repeat runs, not every such curve was filed as active; the % refers to the signal ratio;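 further: cells stimulated with agonist L165041 at 300 nM final during compound exposure; series mostly up to about 62 µM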)
How it was run: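 HEK293H GeneBLAzer PPARd UAS-bla reporter cells; cpd + L165041 300 nM final, 17 h 37 C; LiveBLAzer B/G FRET substrate 2 h RT; fluorescence intensity read-out. Antagonist mode.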

[16] = qHTS assay to identify small molecule antagonists of the farnesoid-X-receptor (FXR) signaling pathway - cell viability counter screen (AID 743221; active means well fitted cell-killing curve with a large enough effect in the repeat runs, not every such curve was filed as active; further: nearly all actives have a fitted effect of over 50% in size)
How it was run: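 FXR-UAS-bla HEK 293T cells were treated with test compounds plus chenodeoxycholic acid (50 uM final) for 16 h at 37 C. Cell viability in the same wells was then read as CellTiter-Glo luminescence after 30 min at room temperature.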

[17] = biological target: Vitamin D3 receptor (Homo sapiens) (UniProt P11473); assay: qHTS assay to identify small molecule antagonists of the vitamin D receptor (VDR) signaling pathway (AID 743223; active means well fitted inhibition curve with a large enough effect in the signal ratio in the repeat runs, not every such curve was filed as active; the % refers to the signal ratio)
How it was run: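 VDR-bla cells were plated, incubated 4 h at 37C, then given compound and 1alpha,25-dihydroxyvitamin D3 (3 nM final). After 16 h at 37C, LiveBLAzer B/G FRET substrate was added for 2 h at room temperature and fluorescence read.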

[18] = biological target: Bile acid receptor (Homo sapiens) (UniProt Q96RI1); assay: qHTS assay to identify small molecule antagonists of the farnesoid-X-receptor (FXR) signaling pathway (AID 743217; active means well fitted inhibition curve with a large enough effect in the signal ratio in the repeat runs, not every such curve was filed as active; the % refers to the signal ratio)
Sequence of Bile acid receptor (Homo sapiens) (Q96RI1 whole entry, looked up): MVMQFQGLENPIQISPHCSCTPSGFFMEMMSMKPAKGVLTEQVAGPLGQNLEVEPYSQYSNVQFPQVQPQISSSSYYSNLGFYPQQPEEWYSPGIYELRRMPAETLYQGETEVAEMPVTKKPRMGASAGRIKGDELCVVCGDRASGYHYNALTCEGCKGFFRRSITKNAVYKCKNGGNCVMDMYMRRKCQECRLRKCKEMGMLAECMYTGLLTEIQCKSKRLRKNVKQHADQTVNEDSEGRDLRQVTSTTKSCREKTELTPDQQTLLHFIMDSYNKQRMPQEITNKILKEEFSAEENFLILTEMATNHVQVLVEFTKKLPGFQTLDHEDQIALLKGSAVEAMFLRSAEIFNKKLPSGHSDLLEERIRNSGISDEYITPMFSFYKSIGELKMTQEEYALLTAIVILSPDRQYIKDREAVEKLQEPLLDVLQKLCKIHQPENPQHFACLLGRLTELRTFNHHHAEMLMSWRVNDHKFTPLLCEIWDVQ
How it was run: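 Read-out: beta-lactamase FRET fluorescence (LiveBLAzer B/G substrate, 2 h, room temperature) in GeneBLAzer FXR-UAS-bla HEK 293T cells. Compounds were co-dosed with 50 uM chenodeoxycholic acid (final) and incubated 16 h at 37 °C.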

[19] = biological target: Bile acid receptor (Homo sapiens) (UniProt Q96RI1); assay: qHTS assay to identify small molecule agonists of the farnesoid-X-receptor (FXR) signaling pathway (AID 743220; active means well fitted activation curve with a large enough effect in the signal ratio in the repeat runs, not every such curve was filed as active; the % refers to the signal ratio)
How it was run: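 FXR-UAS-bla HEK 293T cells carrying a UAS-driven beta-lactamase reporter were plated for 5 h at 37C/5% CO2, then exposed to DMSO-dissolved Tox21 10K compounds for 16 h at 37C. A LiveBLAzer B/G FRET substrate was loaded for 2 h at room temperature before fluorescence reading.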

[20] = biological target: Peroxisome proliferator-activated receptor gamma (Homo sapiens) (UniProt P37231); assay: qHTS assay to identify small molecule antagonists of the peroxisome proliferator-activated receptor gamma (PPARg) signaling pathway (AID 743191; calls by dose curve; further: series mostly up to about 63 µM; nearly all actives have a fitted effect of over 30% in size)
How it was run: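 GeneBLAzer PPARg UAS-bla HEK293H cells, 5 h post-plating, exposed to compounds 17 h at 37C. LiveBLAzer B/G FRET substrate added for 1 h at room temperature; beta-lactamase reporter read by fluorescence intensity.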

Measured: Potency

C=CCOC(=O)CCCCCC
not listed: [15] | [16] | [17] | [18] | [19] | [20]
inactive: all other assays above

CC(C)NCC(O)c1ccc2ccccc2c1 (configuration not stated)
not listed: [8] | [9] | [11] | [18] | [19] | [20]
inactive: all other assays above

C=CC(=O)CCCCC
not listed: [5] | [14] | [15] | [17] | [18] | [19] | [20]
inactive: all other assays above

CN(C)CCOC(=O)C(c1ccccc1)C1(O)CCCC1 (configuration not stated)
not listed: [9] | [15] | [18] | [19] | [20]
inactive: all other assays above

C[Si]1(C)O[Si](C)(C)O[Si](C)(C)O[Si](C)(C)O[Si](C)(C)O1
not listed: [9] | [17] | [18] | [19] | [20]
inactive: all other assays above

CCOCCOCC
not listed: [15] | [17] | [20]
inactive: all other assays above

CC1(C)O[C@H]2CC(=O)OC[C@]23[C@H]2CC[C@@]4(C)[C@H](c5ccoc5)OC(=O)[C@H]5O[C@]54[C@]2(C)C(=O)C[C@@H]13
not listed: [15] | [17] | [18] | [19] | [20]
inactive: all other assays above

CN(C)C(C)(C)CO
not listed: [5] | [8] | [17] | [19] | [20]
inactive: all other assays above

COc1ccc(CCO)cc1
not listed: [5] | [13] | [18] | [19] | [20]
inactive: all other assays above

CCCc1ccc(O)cc1
not listed: [2] | [13] | [17] | [19]
inactive: all other assays above

Cn1nnc2c(C(N)=O)ncn2c1=O
not listed: [5] | [8] | [9] | [11] | [13] | [15] | [19] | [20]
inactive: all other assays above

CCOc1cccc(N)c1
not listed: [4] | [11] | [13] | [15] | [18] | [19]
inactive: all other assays above

c1ccc(B(c2ccccc2)c2ccccc2)cc1
active: [2] 30.6 µM
not listed: [5] | [6] | [8] | [12] | [15] | [19] | [20]
inactive: all other assays above

CCCCCC/C=C/C(=O)OC
not listed: [5] | [8] | [11] | [15] | [18] | [19] | [20]
inactive: all other assays above

CC(=O)CC(=O)Nc1ccc(C)cc1C
not listed: [4] | [9] | [14] | [15] | [17] | [20]
inactive: all other assays above

O=C(Cl)c1ccccc1[N+](=O)[O-]
not listed: [2] | [11] | [14] | [15] | [17] | [18] | [19]
inactive: all other assays above

CCC(=O)c1c(O)cc(O)cc1O
not listed: [2] | [6] | [8] | [11] | [14] | [15] | [17]
inactive: all other assays above

C[C@H]1[C@@H](c2ccccc2)NC(=O)N1C
not listed: [2] | [13] | [15] | [17]
inactive: all other assays above

CC1OCCC1=O (configuration not stated)
inactive: [1] | [2] | [3] | [5] | [6] | [7] | [9] | [10] | [12] | [13]
